# Experimental data published in PubChem BioAssay (EPA / NIEHS).
# “And” between values parts separate entries of the source, which are not always exact repeats. Equal entries are not always repeated. Results filed as inconclusive are left out. A structure can be active in one record and inactive in another. The source made the active and inactive calls. The calls were made as follows, unless noted: active = hit-call score of the fitted dose curve at least 0.9, where 1 is the maximum; inactive = score below 0.9.
# How the values were obtained:
# [1] = read-out: succinate dehydrogenase complex iron sulfur subunit B (SDHB), SDHB (gene 6390); test: LTEA_HepaRG_SDHB: Life Technologies and Expression Analysis (LTEA) Assay for succinate dehydrogenase complex iron sulfur subunit B (SDHB) using HepaRG (AID 2283528); conditions: mRNA level, 48 h; actives raise or lower the signal
# Outline: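 SDHB transcript level read by TaqMan qRT-PCR, housekeeping-normalised (ACTB, GAPDH, POLR2A), after 48 h chemical treatment of plated HepaRG cells; eight concentrations top 100 uM, half-log steps, 0.5% DMSO, duplicates; fitted both directions against DMSO.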
# [2] = read-out: Signal transducer and activator of transcription 3 (Homo sapiens) (UniProt P40763); test: LTEA_HepaRG_STAT3: Life Technologies and Expression Analysis (LTEA) Assay for Signal transducer and activator of transcription (STAT3) using HepaRG (AID 2283529); conditions: mRNA level, 48 h; actives raise or lower the signal
# Outline: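 Differentiated HepaRG cells, serum-free induction medium, dosed 48 h in duplicate, 8 half-log concentrations from 100 uM in 0.5% DMSO. STAT3 mRNA by qRT-PCR, normalised to ACTB, GAPDH, POLR2A; bidirectional fit versus DMSO.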
# [3] = read-out: solute carrier (SLCO1B1), SLCO1B1 (gene 10599); test: LTEA_HepaRG_SLCO1B1: Life Technologies and Expression Analysis (LTEA) Assay for solute carrier (SLCO1B1) using HepaRG (AID 2283530); conditions: mRNA level, 48 h; actives raise or lower the signal
# Outline: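 SLCO1B1 transcript levels were quantified by TaqMan qRT-PCR using three housekeeping genes for normalization. This followed 48 h chemical exposure (100 uM top, half-log, 8 points, 0.5% DMSO) of HepaRG liver cells, with gain or loss fitted relative to DMSO.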
# [4] = read-out: sulfotransferase 2A1 (SULT2A1), SULT2A1 (gene 6822); test: LTEA_HepaRG_SULT2A1: Life Technologies and Expression Analysis (LTEA) Assay for sulfotransferase 2A1 (SULT2A1) using HepaRG (AID 2283531); conditions: mRNA level, 48 h; actives raise or lower the signal
# Outline: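 Expression change of SULT2A1, by qRT-PCR with three housekeeping-gene normalization, was scored bidirectionally versus DMSO. Cells: differentiated HepaRG, dosed in duplicate for 48 h across 8 points, highest 100 µM, half-log dilution, 0.5% DMSO.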
# [5] = read-out: Transforming Growth Factor (TGFA), TGFA (gene 7039); test: LTEA_HepaRG_TGFA: Life Technologies and Expression Analysis (LTEA) Assay for Transforming Growth Factor (TGFA) using HepaRG (AID 2283532); conditions: mRNA level, 48 h; actives raise or lower the signal
# Outline: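 Differentiated HepaRG cells exposed 48 hours in serum-free induction medium, 0.5% DMSO vehicle, 8-point half-log series from 100 uM, in duplicate. TGFA mRNA by TaqMan qRT-PCR, normalised to ACTB, GAPDH, POLR2A; bidirectional fit versus DMSO.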
# [6] = read-out: Transforming Growth Factor (TGFB1), TGFB1 (gene 7040); test: LTEA_HepaRG_TGFB1: Life Technologies and Expression Analysis (LTEA) Assay for Transforming Growth Factor (TGFB1) Transporter using HepaRG (AID 2283533); conditions: mRNA level, 48 h; actives raise or lower the signal
# Outline: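 TGFB1 transcript measured by qRT-PCR with normalisation to three housekeeping genes (ACTB, GAPDH, POLR2A); human HepaRG line treated in duplicate for 48 hr with an 8-point series topping at 100 uM, 0.5% DMSO vehicle, bidirectionally fitted.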
# TIMP1, TIMP1 (gene 7076) = test: LTEA_HepaRG_TIMP1: Life Technologies and Expression Analysis (LTEA) Assay for TIMP1 using HepaRG (AID 2283534); conditions: mRNA level, 48 h; actives raise or lower the signal
# Outline: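 Bidirectional change in TIMP1 transcript versus 0.5% DMSO, measured by TaqMan qRT-PCR with three housekeeping genes for normalization. HepaRG human liver cells dosed 48 h in duplicate, top concentration 100 uM with half-log dilutions.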
# [7] = read-out: Tumor necrosis factor receptor 1 (TNFRSF1A), TNFRSF1A (gene 7132); test: LTEA_HepaRG_TNFRSF1A: Life Technologies and Expression Analysis (LTEA) Assay for Tumor necrosis factor receptor 1 (TNFRSF1A) using HepaRG (AID 2283535); conditions: mRNA level, 48 h; actives raise or lower the signal
# Outline: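 mRNA measured by qRT-PCR (TaqMan, Fluidigm arrays) against ACTB/GAPDH/POLR2A housekeepers after 48 h chemical exposure of HepaRG cells. Top concentration 100 uM, half-log 8-point series, duplicates; vehicle 0.5% DMSO, both fit directions.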
# [8] = read-out: Thyroid Hormone Responsive (THRSP), THRSP (gene 7069); test: LTEA_HepaRG_THRSP: Life Technologies and Expression Analysis (LTEA) Assay for Thyroid Hormone Responsive (THRSP) using HepaRG (AID 2283536); conditions: mRNA level, 48 h; actives raise or lower the signal
# Outline: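 Differentiated HepaRG cells treated 48 h in serum-free induction medium with 8 half-log concentrations up to 100 uM (0.5% DMSO), duplicates. THRSP mRNA by TaqMan qRT-PCR normalised to ACTB, GAPDH, POLR2A; bidirectional fit versus DMSO.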
# [9] = read-out: UDP glucuronosyltransferase (UGT1A1), UGT1A1 (gene 54658); test: LTEA_HepaRG_UGT1A1: Life Technologies and Expression Analysis (LTEA) Assay for UDP glucuronosyltransferase (UGT1A1) using HepaRG (AID 2283538); conditions: mRNA level, 48 h; actives raise or lower the signal
# Outline: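 HepaRG cells, 0.5% DMSO vehicle, 48 h exposure in serum-free induction medium to 8-point half-log series topping at 100 uM, in duplicate. UGT1A1 mRNA by Fluidigm qRT-PCR, normalized to ACTB/GAPDH/POLR2A; bidirectional fit versus DMSO.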
# [10] = read-out: UDP glucuronosyltransferase (UGT1A6), UGT1A6 (gene 54578); test: LTEA_HepaRG_UGT1A6: Life Technologies and Expression Analysis (LTEA) Assay for UDP glucuronosyltransferase (UGT1A6) using HepaRG (AID 2283539); conditions: mRNA level, 48 h; actives raise or lower the signal
# Outline: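 Expression was quantified by TaqMan qRT-PCR on Fluidigm arrays with ACTB/GAPDH/POLR2A normalization and bidirectional fitting against 0.5% DMSO. HepaRG cells (~100,000/well) were treated in duplicate for 48 h at eight half-log concentrations up to 100 uM in serum-free induction medium.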
# [11] = read-out: X-box binding protein 1 (XBP1), XBP1 (gene 7494); test: LTEA_HepaRG_XBP1: Life Technologies and Expression Analysis (LTEA) Assay for X-box binding protein 1 (XBP1) using HepaRG (AID 2283540); conditions: mRNA level, 48 h; actives raise or lower the signal
# Outline: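 XBP1 transcript by qRT-PCR (housekeeping-normalized: ACTB, GAPDH, POLR2A) after 48 h chemical treatment of HepaRG cells, 8-point half-log series topping at 100 uM, vehicle 0.5% DMSO. Gain and loss of signal fitted relative to DMSO.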
# [12] = ATG_XTT_Cytotoxicity: Cytotoxicity Assessment in the Attagene TRANS-FACTORIAL HepG2 Assay (AID 2283584; active = hit-call score of the fitted dose curve at least 0.9, where 1 is the maximum;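 as to AC50: cells exposed to compound for 24 h before reading; active means loss of viability signal versus DMSO baseline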)
# Outline: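 Viability endpoint from XTT after 24 h chemical exposure of reporter-transfected human HepG2 liver cells; signal loss fitted relative to DMSO negative control.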
# [13] = TOX21_p53_BLA_p2_viability: Viability Assessment in the Tox21 HCT-116 p53 Agonism Beta-lactamase Assay, Phase 2 (AID 2283591; active = hit-call score of the fitted dose curve at least 0.9, where 1 is the maximum;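 also: compound exposure lasted 16 h at 37 °C; actives lower the ATP signal meaning cytotoxicity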)
# Outline: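 HCT116 p53-bla cells, 4000/well, dosed after 5 h plating (217-fold dilution of DMSO stocks) and incubated 16 h at 37C. Viability taken as cellular ATP by CellTiter-Glo luminescence after 30 min RT; signal loss marks cytotoxicity.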
# [14] = molecular target: Cellular tumor antigen p53 (Homo sapiens) (UniProt P04637); test: TOX21_p53_BLA_p2_ratio: Tox21 HCT-116 p53 Agonism Beta-lactamase Assay, Ratio, Phase 2 (AID 2283592; active = hit-call score of the fitted dose curve at least 0.9, where 1 is the maximum)
# Outline: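 Gain-of-signal p53 agonism was scored from the beta-lactamase FRET ratio (460/530 nm, 405 nm excitation) in HCT116 cells treated 16 h at 37C, 5% CO2, with DMSO serving as negative control and baseline.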
# [15] = molecular target: Cellular tumor antigen p53 (Homo sapiens) (UniProt P04637); test: TOX21_p53_BLA_p3_ratio: Tox21 HCT-116 p53 Agonism Beta-lactamase Assay, Ratio, Phase 3 (AID 2283596; active = hit-call score of the fitted dose curve at least 0.9, where 1 is the maximum)
# Outline: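 HCT116 p53-bla cells (4000/well) given compound in DMSO (217-fold dilution) after 5 h, incubated 16 h at 37C. CCF4-AM substrate 2 h at room temperature; 460/530 nm emission ratio, gain fitted against DMSO.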
# [16] = LTEA_HepaRG_LDH_cytotoxicity: Cytotoxicity Assessment in the Life Technologies and Expression Analysis (LTEA) Assay (AID 2283563; active = hit-call score of the fitted dose curve at least 0.9, where 1 is the maximum;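 as to AC50: LDH activity released into spent culture medium as a marker of cell death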)
# Outline: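 LDH release into culture medium read after 48 h chemical treatment of HepaRG cells. Duplicate wells, eight-point half-log series topping at 100 uM, 0.5% DMSO vehicle and baseline.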
# [17] = TOX21_p53_BLA_p4_viability: Viability Assessment in the Tox21 HCT-116 p53 Agonism Beta-lactamase Assay, Phase 4 (AID 2283597; active = hit-call score of the fitted dose curve at least 0.9, where 1 is the maximum;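 also: hits lower the luminescence signal meaning cytotoxicity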)
# Outline: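 Following a 16 h exposure at 37C, the treated HCT116 wells were first read for the FRET ratio. They were then lysed with CellTiter-Glo, and ATP luminescence was recorded after 30 min at room temperature.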
# Sequence of Cellular tumor antigen p53 (Homo sapiens) (P04637 whole entry, looked up): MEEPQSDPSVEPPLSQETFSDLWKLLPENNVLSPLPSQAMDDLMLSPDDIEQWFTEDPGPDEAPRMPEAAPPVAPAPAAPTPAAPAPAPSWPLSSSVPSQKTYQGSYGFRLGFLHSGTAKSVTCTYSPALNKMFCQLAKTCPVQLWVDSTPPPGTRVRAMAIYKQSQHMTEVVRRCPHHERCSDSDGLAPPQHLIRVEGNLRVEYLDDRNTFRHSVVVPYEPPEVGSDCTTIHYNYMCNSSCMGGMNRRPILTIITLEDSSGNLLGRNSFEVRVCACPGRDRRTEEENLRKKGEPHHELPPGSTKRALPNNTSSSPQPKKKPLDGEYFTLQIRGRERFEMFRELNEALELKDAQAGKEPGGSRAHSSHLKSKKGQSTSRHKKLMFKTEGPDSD
# Sequence of Signal transducer and activator of transcription 3 (Homo sapiens) (P40763 whole entry, looked up): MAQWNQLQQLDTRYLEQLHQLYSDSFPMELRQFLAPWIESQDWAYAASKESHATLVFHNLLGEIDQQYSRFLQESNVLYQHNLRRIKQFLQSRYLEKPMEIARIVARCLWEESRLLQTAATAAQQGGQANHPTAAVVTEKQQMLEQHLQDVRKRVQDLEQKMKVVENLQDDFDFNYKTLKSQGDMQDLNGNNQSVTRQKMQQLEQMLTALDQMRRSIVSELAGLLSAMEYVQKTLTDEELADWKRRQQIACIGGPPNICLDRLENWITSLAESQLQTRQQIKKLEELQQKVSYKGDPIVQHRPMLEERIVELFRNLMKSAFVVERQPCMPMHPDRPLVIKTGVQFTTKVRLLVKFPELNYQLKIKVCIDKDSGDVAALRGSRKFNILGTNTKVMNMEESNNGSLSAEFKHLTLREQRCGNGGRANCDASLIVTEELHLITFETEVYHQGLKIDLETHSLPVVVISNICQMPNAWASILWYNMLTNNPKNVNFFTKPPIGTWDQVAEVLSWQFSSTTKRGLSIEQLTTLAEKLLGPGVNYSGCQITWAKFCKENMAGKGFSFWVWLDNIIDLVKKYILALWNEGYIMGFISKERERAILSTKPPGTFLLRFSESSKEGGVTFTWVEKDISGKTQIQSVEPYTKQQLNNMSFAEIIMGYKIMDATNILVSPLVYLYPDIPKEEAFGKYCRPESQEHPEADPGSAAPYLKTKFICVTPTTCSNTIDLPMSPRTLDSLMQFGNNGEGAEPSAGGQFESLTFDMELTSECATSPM
smiles,measurement,setting,value
Oc1ccc2ccccc2c1N=Nc1ccccc1,outcome,[1],inactive
same,AC50,[2],16.2 µM (active)
same,AC50,[3],11.4 µM (active)
same,AC50,[4],4.89 µM (active)
same,outcome,[5],inactive
same,outcome,[6],inactive
same,AC50,"TIMP1, TIMP1 (gene 7076)",10.1 µM (active)
same,outcome,[7],inactive
same,AC50,[8],2.19 µM (active)
same,AC50,[9],0.811 µM (active)
same,outcome,[10],inactive
same,AC50,[11],7.84 µM (active)
same,outcome,[12],inactive
same,outcome,[13],inactive
same,outcome,[14],inactive
same,outcome,[15],inactive
CC(=O)OCCOCCOCCOC(C)=O,outcome,[1],inactive
same,outcome,[2],inactive
same,outcome,[3],inactive
same,outcome,[4],inactive
same,outcome,[5],inactive
same,outcome,"TIMP1, TIMP1 (gene 7076)",inactive
same,outcome,[7],inactive
same,outcome,[8],inactive
same,outcome,[9],inactive
same,outcome,[11],inactive
same,outcome,[16],inactive
same,outcome,[12],inactive
same,outcome,[13],inactive
same,outcome,[14],inactive
same,outcome,[15],inactive
same,outcome,[17],inactive
COc1cc(S(=O)(=O)O)c(C)cc1N=Nc1c(O)ccc2cc(S(=O)(=O)O)ccc12,outcome,[1],inactive
same,outcome,[2],inactive
same,outcome,[3],inactive
same,outcome,[4],inactive
same,outcome,[5],inactive
same,outcome,"TIMP1, TIMP1 (gene 7076)",inactive
same,outcome,[7],inactive
same,outcome,[8],inactive
same,outcome,[9],inactive
same,outcome,[11],inactive
same,outcome,[12],inactive
same,outcome,[14],inactive
same,outcome,[15],inactive
same,outcome,[17],inactive
CCCCC(CC)COC(=O)CC(C(=O)OCC(CC)CCCC)S(=O)(=O)O (centres undefined),AC50,[1],86.7 µM (active)
same,outcome,[2],inactive
same,AC50,[3],85.5 µM (active)
same,AC50,[4],80.2 µM (active)
same,AC50,[5],50 µM (active)
same,AC50,[6],77.6 µM (active)
same,outcome,"TIMP1, TIMP1 (gene 7076)",inactive
same,AC50,[7],93.5 µM (active)
same,outcome,[8],inactive
same,AC50,[9],13.3 µM (active)
same,AC50,[10],79.9 µM (active)
same,outcome,[11],inactive
same,AC50,[16],75.3 µM (active)
same,AC50,[12],43.8 µM (active)
same,AC50,[13],59.8 µM (active) [middle of 4 runs]
same,AC50,[15],85.9 µM (active) and 83.5 µM (active)
same,outcome,[15],inactive
same,AC50,[17],50.1 µM (active) [middle of 4 runs]
